Data from PubChem BioAssay (EPA / NIEHS).
Values joined by “and” are separate entries in the source; they are usually repeats but may differ in a detail not shown here. Identical values can stand only once. Some structures have more than one record in an assay (separate samples or runs), and their calls can disagree. Active and inactive are the calls of the source. Rule for the calls: active = hit-call score of the fitted dose curve at least 0.9, where 1 is the maximum; inactive = score below 0.9.

Tests used:
[1] = ATG_ISRE_CIS: Attagene CIS-FACTORIAL HepG2 Assay for human Interferon Regulatory Factor 1 (IRF1) binding to an Interferon-Stimulated Response Element (ISRE) (AID 2282948); conditions: HepG2 ISRE cis-reporter (Attagene), mRNA transcription readout; actives raise or lower the signal
Method in brief: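 Quantitation relies on labelled RT-PCR fragments separated by capillary electrophoresis. Human HepG2 cells bearing cis-promoter reporter constructs were treated 24 h; DMSO served as baseline for bidirectional fitting.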

[2] = ATG_M_32_CIS: Attagene CIS-FACTORIAL HepG2 Assay for M32 Transcription Factor (Internal Marker) (AID 2282949); conditions: HepG2 Attagene cis-factorial M32 reporter, mRNA; actives raise or lower the signal;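 note: background control marker of the multiplexed CIS panel rather than a real target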
Method in brief: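 Fluorescent capillary electrophoresis peaks of HpaI-digested, FAM-labelled RT-PCR reporter products give the signal. Source: transiently transfected human liver HepG2 cells, 24 h after chemical dosing; bidirectional fitting against DMSO.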

[3] = ATG_M_06_CIS: Attagene CIS-FACTORIAL HepG2 Assay for M06 Transcription Factor (Internal Marker) (AID 2282950); conditions: HepG2 Attagene CIS-FACTORIAL M06 internal marker reporter; actives raise or lower the signal
Method in brief: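 Internal background marker within multiplexed cis-reporter HepG2 system. Cells transiently transfected, dosed 24 h; reporter mRNA measured by RT-PCR, HpaI digestion and capillary electrophoresis. Bidirectional fit relative to DMSO.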

[4] = molecular target: Hypoxia-inducible factor 1-alpha (Homo sapiens) (UniProt Q16665); assay: ATG_HIF1a_CIS: Attagene CIS-FACTORIAL HepG2 Assay for human Hypoxia Inducible Factor 1 (HIF1A) (AID 2282951); conditions: HepG2 Attagene cis-factorial HIF1a reporter transcription; actives raise or lower the signal
Method in brief: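 After 24 h chemical exposure of reporter-transfected HepG2 cells, reporter cDNA was PCR-amplified, labelled by 6-FAM primer extension (2 min 95 C, 20 s 68 C, 10 min 72 C), HpaI-cut (2 h, 37 C) and analysed by CE.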

[5] = molecular target: Hepatocyte nuclear factor 6 (Homo sapiens) (UniProt Q9UBC0); assay: ATG_HNF6_CIS: Attagene CIS-FACTORIAL HepG2 Assay for human Hepatocyte Nuclear Factor 6 (HNF6) (AID 2282952); conditions: HepG2 Attagene cis-factorial HNF6 reporter transcription; actives raise or lower the signal
Method in brief: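 HepG2 cells transiently transfected with cis-element-driven multiplexed reporter units measuring endogenous transcription factor activity. After 24 h exposure, reporter mRNA quantified by RT-PCR, FAM-labelled fragments and capillary electrophoresis; bidirectional fitting versus DMSO.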

[6] = molecular target: Heat shock factor protein 1 (Homo sapiens) (UniProt Q00613); assay: ATG_HSE_CIS: Attagene CIS-FACTORIAL HepG2 Assay for human Heat Shock Transcription Factor 1 (HSE) (AID 2282953); conditions: HepG2 HSE cis-reporter, Attagene RNA transcription; actives raise or lower the signal
Method in brief: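 HepG2 cells transfected with cis-promoter reporter units sensing endogenous transcription factor activity; reporter mRNA quantified 24 h post-dose by RT-PCR and capillary electrophoresis of 6-FAM-labelled products. Bidirectional fitting against DMSO.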

[7] = ATG_MRE_CIS: Attagene CIS-FACTORIAL HepG2 Assay for human Metal Responsive Element (MRE) (AID 2282954); conditions: HepG2 MRE cis-reporter transcription, Attagene multiplex; actives raise or lower the signal
Method in brief: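 Step one: transfect HepG2 with cis-regulated reporter units. Step two: dose 24 h. Step three: isolate RNA, RT-PCR, 6-FAM label, HpaI digest, capillary electrophoresis. Fit bidirectionally to DMSO.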

[8] = molecular target: Paired box protein Pax-6 (Homo sapiens) (UniProt P26367); assay: ATG_Pax6_CIS: Attagene CIS-FACTORIAL HepG2 Assay for human Paired Box 6 (PAX6) (AID 2282956); conditions: HepG2 CIS-FACTORIAL PAX6 reporter transcription, RNA readout; actives raise or lower the signal
Method in brief: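 After twenty-four hours of chemical exposure, transfected HepG2 cells are harvested for RNA. Cis-promoter reporter transcripts are amplified, fluorescently labelled and sized by capillary electrophoresis, with gain and loss of signal scored against DMSO.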

[9] = ATG_PXRE_CIS: Attagene CIS-FACTORIAL HepG2 Assay for human Pregnane X Receptor Element (PXRE) (AID 2282957); conditions: HepG2 Attagene CIS-FACTORIAL PXRE reporter, mRNA; actives raise or lower the signal
Method in brief: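 HepG2 cells transiently transfected with cis-element-driven multiplexed reporter units; after 24 h chemical exposure, reporter mRNA measured by RT-PCR, 6-FAM labelling, HpaI digestion and capillary electrophoresis. Bidirectional fitting relative to DMSO.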

[10] = ATG_PPRE_CIS: Attagene CIS-FACTORIAL HepG2 Assay for human Peroxisome Proliferator-activated Response Element (PPRE) (AID 2282958); conditions: HepG2 PPRE cis-element reporter, Attagene transcription factor profiling; actives raise or lower the signal
Method in brief: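 PPRE activity in HepG2: transient cis-reporter transfection, 24 h compound incubation, reporter mRNA by RT-PCR and CE fluorescence; gain/loss fitted against DMSO.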

[11] = ATG_RORE_CIS: Attagene CIS-FACTORIAL HepG2 Assay for human RAR-related Orphan Receptor Element (RORE) (AID 2282959); conditions: HepG2 Attagene cis-factorial RORE reporter, mRNA; actives raise or lower the signal
Method in brief: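 A 24-hour exposure of transfected HepG2 hepatoma cells precedes RNA isolation and reporter RT-PCR. Labeled products are digested with HpaI and resolved by capillary electrophoresis, with gain or loss of signal scored relative to DMSO.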

[12] = ATG_SREBP_CIS: Attagene CIS-FACTORIAL HepG2 Assay for human Sterol Regulatory Element Binding (SREBP) (AID 2282962); conditions: HepG2 Attagene cis-factorial SREBP reporter, mRNA; actives raise or lower the signal
Method in brief: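 Twenty-four hours after chemical dosing of transfected HepG2 cultures, reporter RNA was converted to cDNA, amplified, end-labelled with 6-FAM and resolved by capillary electrophoresis. Responses were fitted relative to DMSO.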

[13] = molecular target: Signal transducer and activator of transcription 3 (Homo sapiens) (UniProt P40763); assay: ATG_STAT3_CIS: Attagene CIS-FACTORIAL HepG2 Assay for human Signal Transducer and Activator of Transcription 3 (STAT3) (AID 2282963); conditions: HepG2, Attagene cis-factorial STAT3 reporter transcription; actives raise or lower the signal
Method in brief: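 Transcript-level reporter assay. HepG2 transient MRTU transfection, 24 h exposure, fluorescence detection after RT-PCR and CE; DMSO baseline.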

[14] = ATG_TA_CIS: Attagene CIS-FACTORIAL HepG2 Assay for human TA Basal Promoter (AID 2282964); conditions: HepG2 Attagene CIS-factorial TA basal promoter reporter; actives raise or lower the signal
Method in brief: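 HepG2 cells transiently transfected with multiple reporter units under cis promoter elements, reporting endogenous transcription factor activity; this endpoint tracks the TA basal promoter as background control. Reporter mRNA after 24 h dosing measured by RT-PCR/capillary electrophoresis; bidirectional fits versus DMSO.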

[15] = ATG_TCF_b_cat_CIS: Attagene CIS-FACTORIAL HepG2 Assay for human T-Cell-Factor with beta-catenin (TCF/b-cat) (AID 2282965); conditions: HepG2 TCF/beta-catenin cis-reporter transcription, actives raise or lower the signal
Method in brief: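 HepG2 cells transiently transfected with multiple cis-promoter-regulated reporter transcription units, so endogenous transcription factor activity is measured. Reporter mRNA read 24 hours after dosing by RT-PCR, fluorescent labelling and capillary electrophoresis; bidirectional fitting against DMSO.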

[16] = ATG_Sox_CIS: Attagene CIS-FACTORIAL HepG2 Assay for human SRY-box transcription factor (SOX) (AID 2282960); conditions: HepG2 Attagene cis-factorial SOX reporter, mRNA; actives raise or lower the signal
Method in brief: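 HepG2, cis reporter units, 24 h exposure. Reporter mRNA: RT-PCR → FAM labelling → HpaI → CE fluorescence. Bidirectional fit vs DMSO.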

[17] = molecular target: Transcription factor Sp1 (Homo sapiens) (UniProt P08047); assay: ATG_Sp1_CIS: Attagene CIS-FACTORIAL HepG2 Assay for human Specificity Protein 1 (Sp1) (AID 2282961); conditions: HepG2 Sp1 cis-reporter transcription, actives raise or lower the signal
Method in brief: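 Liver-derived HepG2 cells, cis-element reporter library, 24 h treatment; RNA isolated, cDNA amplified with reporter-specific primers, FAM-labeled fragments sized on capillary analyzer. DMSO baseline, bidirectional curve fit.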

[18] = ATG_PBREM_CIS: Attagene CIS-FACTORIAL HepG2 Assay for human Phenobarbital-responsive Enhancer Module (PBREM) (AID 2282955); conditions: HepG2 PBREM cis-reporter, Attagene multiplexed transcription; actives raise or lower the signal
Method in brief: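 Measures endogenous factor action on a phenobarbital-responsive enhancer module. HepG2 transiently carrying cis reporters, 24 h treatment, mRNA read-out by RT-PCR plus capillary electrophoresis.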

Measured: AC50

Sequence of Paired box protein Pax-6 (Homo sapiens) (P26367 whole entry, looked up): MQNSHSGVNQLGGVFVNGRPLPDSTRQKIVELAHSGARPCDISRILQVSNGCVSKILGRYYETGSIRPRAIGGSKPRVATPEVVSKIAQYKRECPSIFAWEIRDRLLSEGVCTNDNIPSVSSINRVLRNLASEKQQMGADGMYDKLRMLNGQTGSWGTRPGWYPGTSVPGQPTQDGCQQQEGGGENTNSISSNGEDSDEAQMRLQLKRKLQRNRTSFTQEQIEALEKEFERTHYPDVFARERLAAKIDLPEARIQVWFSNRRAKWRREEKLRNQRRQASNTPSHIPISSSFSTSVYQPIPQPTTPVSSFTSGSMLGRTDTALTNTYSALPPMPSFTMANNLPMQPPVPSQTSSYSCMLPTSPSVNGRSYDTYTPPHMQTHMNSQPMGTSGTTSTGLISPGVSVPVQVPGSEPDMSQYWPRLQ
Sequence of Transcription factor Sp1 (Homo sapiens) (P08047 whole entry, looked up, the tested form may be a part): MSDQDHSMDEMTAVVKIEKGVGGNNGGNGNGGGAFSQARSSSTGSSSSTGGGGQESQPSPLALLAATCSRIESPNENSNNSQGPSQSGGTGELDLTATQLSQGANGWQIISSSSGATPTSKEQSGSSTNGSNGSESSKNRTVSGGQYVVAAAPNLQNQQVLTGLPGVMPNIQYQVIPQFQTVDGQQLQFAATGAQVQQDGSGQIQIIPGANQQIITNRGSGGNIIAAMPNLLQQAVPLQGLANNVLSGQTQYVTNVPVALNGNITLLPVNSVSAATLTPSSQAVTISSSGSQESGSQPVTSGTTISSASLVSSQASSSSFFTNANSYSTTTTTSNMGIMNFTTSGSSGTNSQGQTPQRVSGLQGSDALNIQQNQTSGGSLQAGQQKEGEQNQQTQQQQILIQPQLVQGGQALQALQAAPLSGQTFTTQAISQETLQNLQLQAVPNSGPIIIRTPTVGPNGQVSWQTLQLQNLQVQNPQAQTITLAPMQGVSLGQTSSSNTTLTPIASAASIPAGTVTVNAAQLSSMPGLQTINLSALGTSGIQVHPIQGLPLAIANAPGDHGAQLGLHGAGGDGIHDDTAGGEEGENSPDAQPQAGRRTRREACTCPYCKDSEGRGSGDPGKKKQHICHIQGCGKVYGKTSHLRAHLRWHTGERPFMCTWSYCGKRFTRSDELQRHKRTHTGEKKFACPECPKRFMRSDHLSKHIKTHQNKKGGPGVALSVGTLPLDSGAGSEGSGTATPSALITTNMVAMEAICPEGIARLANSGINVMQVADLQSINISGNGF
Sequence of Hepatocyte nuclear factor 6 (Homo sapiens) (Q9UBC0 whole entry, looked up, the tested form may be a part): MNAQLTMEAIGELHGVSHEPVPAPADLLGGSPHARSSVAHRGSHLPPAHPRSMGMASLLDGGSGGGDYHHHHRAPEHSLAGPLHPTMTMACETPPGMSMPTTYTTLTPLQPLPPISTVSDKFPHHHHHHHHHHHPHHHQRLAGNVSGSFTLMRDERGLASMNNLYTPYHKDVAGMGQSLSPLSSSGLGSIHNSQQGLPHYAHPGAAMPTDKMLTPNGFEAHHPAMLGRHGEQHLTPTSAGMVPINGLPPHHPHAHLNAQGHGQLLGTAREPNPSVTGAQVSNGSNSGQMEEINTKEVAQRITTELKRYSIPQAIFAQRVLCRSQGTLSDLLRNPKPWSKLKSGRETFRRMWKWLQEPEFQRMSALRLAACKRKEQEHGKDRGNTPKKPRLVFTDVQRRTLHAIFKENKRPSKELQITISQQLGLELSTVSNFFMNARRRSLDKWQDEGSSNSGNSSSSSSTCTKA
Sequence of Hypoxia-inducible factor 1-alpha (Homo sapiens) (Q16665 whole entry, looked up): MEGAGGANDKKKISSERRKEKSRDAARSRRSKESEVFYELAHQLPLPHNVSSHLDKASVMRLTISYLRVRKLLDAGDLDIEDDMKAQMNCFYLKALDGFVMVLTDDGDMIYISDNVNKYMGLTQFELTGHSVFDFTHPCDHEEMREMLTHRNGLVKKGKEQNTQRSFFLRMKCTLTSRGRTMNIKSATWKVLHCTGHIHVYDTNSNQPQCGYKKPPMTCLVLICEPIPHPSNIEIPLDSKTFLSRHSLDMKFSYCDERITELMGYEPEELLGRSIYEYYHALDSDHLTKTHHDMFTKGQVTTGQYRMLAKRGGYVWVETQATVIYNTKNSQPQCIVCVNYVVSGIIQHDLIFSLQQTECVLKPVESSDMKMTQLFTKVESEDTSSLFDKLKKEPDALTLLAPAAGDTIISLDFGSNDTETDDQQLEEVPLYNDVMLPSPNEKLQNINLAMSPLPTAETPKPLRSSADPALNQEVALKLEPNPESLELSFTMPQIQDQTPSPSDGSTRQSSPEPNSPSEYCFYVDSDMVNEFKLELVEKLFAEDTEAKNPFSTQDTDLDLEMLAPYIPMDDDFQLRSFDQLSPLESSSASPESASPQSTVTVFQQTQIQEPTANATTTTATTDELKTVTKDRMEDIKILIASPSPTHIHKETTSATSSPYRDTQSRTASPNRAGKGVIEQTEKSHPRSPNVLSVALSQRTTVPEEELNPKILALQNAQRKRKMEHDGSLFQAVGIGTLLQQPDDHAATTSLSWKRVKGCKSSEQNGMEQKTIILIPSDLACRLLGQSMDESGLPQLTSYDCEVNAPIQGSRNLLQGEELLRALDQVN
Sequence of Heat shock factor protein 1 (Homo sapiens) (Q00613 whole entry, looked up): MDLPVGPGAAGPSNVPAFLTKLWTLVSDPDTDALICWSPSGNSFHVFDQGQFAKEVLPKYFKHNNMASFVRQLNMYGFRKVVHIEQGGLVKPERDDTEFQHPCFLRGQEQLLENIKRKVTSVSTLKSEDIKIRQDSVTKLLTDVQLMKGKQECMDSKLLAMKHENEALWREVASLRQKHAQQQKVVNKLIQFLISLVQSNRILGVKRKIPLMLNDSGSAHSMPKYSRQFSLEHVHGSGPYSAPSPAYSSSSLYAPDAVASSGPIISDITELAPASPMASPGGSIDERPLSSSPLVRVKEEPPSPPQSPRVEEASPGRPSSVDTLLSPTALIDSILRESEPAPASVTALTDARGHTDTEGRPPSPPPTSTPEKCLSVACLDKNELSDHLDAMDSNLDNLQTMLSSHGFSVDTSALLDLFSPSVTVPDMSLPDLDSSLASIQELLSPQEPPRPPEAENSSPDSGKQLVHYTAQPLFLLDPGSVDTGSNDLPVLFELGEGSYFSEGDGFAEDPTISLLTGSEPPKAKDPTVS
Sequence of Signal transducer and activator of transcription 3 (Homo sapiens) (P40763 whole entry, looked up): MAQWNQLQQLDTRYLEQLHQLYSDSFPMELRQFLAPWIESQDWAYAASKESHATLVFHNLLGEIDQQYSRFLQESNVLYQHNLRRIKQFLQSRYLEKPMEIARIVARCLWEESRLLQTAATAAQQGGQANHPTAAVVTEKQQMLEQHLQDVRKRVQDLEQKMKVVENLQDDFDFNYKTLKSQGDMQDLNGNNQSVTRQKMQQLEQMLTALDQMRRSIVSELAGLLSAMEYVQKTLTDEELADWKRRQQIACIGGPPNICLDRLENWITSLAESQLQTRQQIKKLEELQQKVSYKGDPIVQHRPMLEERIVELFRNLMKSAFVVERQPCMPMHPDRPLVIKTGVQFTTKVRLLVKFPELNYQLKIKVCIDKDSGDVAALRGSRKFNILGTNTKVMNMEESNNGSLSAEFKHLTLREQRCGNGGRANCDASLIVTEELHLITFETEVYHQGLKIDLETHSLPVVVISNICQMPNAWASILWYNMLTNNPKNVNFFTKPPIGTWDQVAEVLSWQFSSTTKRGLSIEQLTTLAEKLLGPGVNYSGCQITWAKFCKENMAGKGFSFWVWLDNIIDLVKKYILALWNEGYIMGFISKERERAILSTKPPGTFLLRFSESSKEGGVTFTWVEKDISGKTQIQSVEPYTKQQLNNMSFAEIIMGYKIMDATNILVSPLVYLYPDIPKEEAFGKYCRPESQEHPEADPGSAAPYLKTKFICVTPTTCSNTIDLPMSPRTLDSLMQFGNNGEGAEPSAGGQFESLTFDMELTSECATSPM

CC(C)(c1ccc(OCC2CO2)cc1)c1ccc(OCC2CO2)cc1 (stereo unspecified)
active: [1] 58 µM | [4] 31.2 µM | [6] 60.5 µM | [7] 31.8 µM | [8] 39.2 µM | [9] 8.18 µM | [11] 33.4 µM | [12] 15.1 µM | [14] 33.4 µM | [15] 49.7 µM
inactive: [2] | [3] | [5] | [10] | [13]

ClCCBr
not listed: [2] | [6] | [18]
inactive: all other assays above

Nc1ccc(N=Nc2ccc(-c3ccc(N=Nc4c(S(=O)(=O)O)cc5cc(S(=O)(=O)O)c(N=Nc6ccccc6)c(O)c5c4N)cc3)cc2)c(N)c1
not listed: [9] | [18]
inactive: all other assays above

Nc1cccc2ccccc12
active: [4] 165 µM | [12] 170 µM
not listed: [7] | [9] | [14] | [15] | [16]
inactive: all other assays above

NC(=O)O
not listed: [10] | [11] | [18]
inactive: all other assays above

COc1cc(-c2ccc(N)c(OC)c2)ccc1N
active: [1] 53.6 µM | [7] 49.7 µM and 57.9 µM | [8] 19.9 µM | [10] 43.9 µM and 11.8 µM | [11] 15.7 µM and 33.6 µM | [17] 19.8 µM | [12] 7.03 µM and 39.9 µM
inactive: [1] | [2] | [3] | [4] | [5] | [6] | [8] | [16] | [17] | [13] | [15]

C[C@H]1CCCC(=O)CCC/C=C/c2cc(O)cc(O)c2C(=O)O1
active: [1] 16.8 µM | [6] 23.7 µM | [7] 33.1 µM | [9] 0.665 µM
not listed: [17] | [18]
inactive: all other assays above

CC1CN1P(=O)(N1CC1C)N1CC1C (stereo unspecified)
not listed: [2] | [9] | [10] | [15] | [16]
inactive: all other assays above

CC(C#N)CCC#N (stereo unspecified)
not listed: [7] | [18]
inactive: all other assays above

O=Cc1cccc(Oc2ccccc2)c1
not listed: [14]
inactive: all other assays above

COc1cc2c(cc1OC)[C@@]13CCN4CC5=CCO[C@H]6CC(=O)N2[C@H]1[C@H]6[C@H]5C[C@H]43
active: [4] 30.3 µM
inactive: [1] | [3] | [5] | [6] | [8] | [11] | [16] | [12] | [13]

CCOP(=S)(OCC)Oc1ccc(S(C)=O)cc1 (stereo unspecified)
active: [9] 15.9 µM
not listed: [7] | [15] | [18]
inactive: all other assays above

CC1(C)Cc2cccc(O)c2O1
not listed: [9] | [10] | [14]
inactive: all other assays above

Nc1ccc(-c2ccc(N)c(Cl)c2)cc1Cl
active: [7] 46.5 µM | [9] 27.4 µM | [11] 24.3 µM | [15] 4.63 µM
not listed: [6] | [10] | [16] | [18]
inactive: all other assays above

COP(=S)(OC)Oc1ccc(Sc2ccc(OP(=S)(OC)OC)cc2)cc1
active: [4] 39.3 µM | [6] 27 µM | [7] 57.7 µM | [18] 8.08 µM | [8] 49.2 µM | [9] 2.83 µM | [11] 37.2 µM
inactive: all other assays above

CC(Br)C(=O)O (stereo unspecified)
not listed: [2] | [16] | [18]
inactive: all other assays above

COc1ccccc1OC
not listed: [2] | [14] | [15] | [16]
inactive: all other assays above

COc1ccc(C=O)cc1OC
active: [9] 32 µM
not listed: [10] | [17]
inactive: all other assays above
